Bioassay records as filed in PubChem BioAssay.
Only some compounds are listed: those with a hit (about 7% of all), similar ones and a draw of the others.
HP1b chromo inh: HP1-beta chromodomain-methylated histone interaction inhibition; P83916; AID 540317; Potency, µM (highest dose often 114 µM), for inactives: at the top dose activity change, negative = inhibition, most hits filed as inhibitors; AlphaScreen HP1-beta / biotin-H3K9me3 peptide binding; actives 0.56% (n = 390,000); note: potency is the fitted concentration of half-maximal effect; nearly all actives have a fitted effect of over 70% in size
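Compound inhibition of the preformed complex between 50 nM HP1-beta and 50 nM biotinylated H3K9me3 peptide was read by AlphaScreen. Buffer was PBS pH 7.4 with 0.01% Tween-20. Incubations ran 30 min at room temperature, with 10 ug/mL donor/acceptor beads.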
PI5P4Ka inh: inhibitors of human PI5P4K alpha; max response, %; actives 1.2% (n = 330,000); P48426; AID 652105; PI5P4Kalpha enzyme, ADP-Glo luminescence, 60 min; hits give low values; active = max response of -50% or lower; inconclusive = between -30% and -50%; inactive = -30% or higher; note: value at the top dose of about 77 µM; % is set by controls: 0 for no effect and ±100 for the full control effect
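Reactions run in 0.038 M HEPES pH 7.4, 0.28 mM EGTA, 0.1% CHAPS and 5% DMSO, with PI5P4Kalpha, substrate, compound and 5 microM ATP final, one hour at room temperature. Readout is ADP-Glo luminescence.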
JMJD2A Tudor: inhibitors of human JMJD2A Tudor domain. AlphaScreen JMJD2A-Tudor / H3K4me3 peptide binding. actives 4.4% (n = 390,000). Potency, µM (doses to about 114 µM), for inactives: top-dose activity change, negative = inhibition, most hits filed as inhibitors. O75164; note: potency is the fitted concentration of half-maximal effect; % is set by controls: 0 for no effect and ±100 for the full control effect; nearly all actives have a fitted effect of over 50% in size
BAZ2B block: blocks human BAZ2B; Q9UIF8; AlphaScreen BAZ2B-H3K14Ac peptide displacement; Potency, µM (titrated, usually from 114 µM), for inactives: at the top dose activity change, negative = inhibition, hits mostly inhibitors; actives 4.4% (n = 360,000); AID 504333; note: potency is the fitted concentration of half-maximal effect; % is set by controls: 0 for no effect and ±100 for the full control effect; nearly all actives have a fitted effect of over 60% in size
Target sequence (Q9UIF8 whole entry, looked up): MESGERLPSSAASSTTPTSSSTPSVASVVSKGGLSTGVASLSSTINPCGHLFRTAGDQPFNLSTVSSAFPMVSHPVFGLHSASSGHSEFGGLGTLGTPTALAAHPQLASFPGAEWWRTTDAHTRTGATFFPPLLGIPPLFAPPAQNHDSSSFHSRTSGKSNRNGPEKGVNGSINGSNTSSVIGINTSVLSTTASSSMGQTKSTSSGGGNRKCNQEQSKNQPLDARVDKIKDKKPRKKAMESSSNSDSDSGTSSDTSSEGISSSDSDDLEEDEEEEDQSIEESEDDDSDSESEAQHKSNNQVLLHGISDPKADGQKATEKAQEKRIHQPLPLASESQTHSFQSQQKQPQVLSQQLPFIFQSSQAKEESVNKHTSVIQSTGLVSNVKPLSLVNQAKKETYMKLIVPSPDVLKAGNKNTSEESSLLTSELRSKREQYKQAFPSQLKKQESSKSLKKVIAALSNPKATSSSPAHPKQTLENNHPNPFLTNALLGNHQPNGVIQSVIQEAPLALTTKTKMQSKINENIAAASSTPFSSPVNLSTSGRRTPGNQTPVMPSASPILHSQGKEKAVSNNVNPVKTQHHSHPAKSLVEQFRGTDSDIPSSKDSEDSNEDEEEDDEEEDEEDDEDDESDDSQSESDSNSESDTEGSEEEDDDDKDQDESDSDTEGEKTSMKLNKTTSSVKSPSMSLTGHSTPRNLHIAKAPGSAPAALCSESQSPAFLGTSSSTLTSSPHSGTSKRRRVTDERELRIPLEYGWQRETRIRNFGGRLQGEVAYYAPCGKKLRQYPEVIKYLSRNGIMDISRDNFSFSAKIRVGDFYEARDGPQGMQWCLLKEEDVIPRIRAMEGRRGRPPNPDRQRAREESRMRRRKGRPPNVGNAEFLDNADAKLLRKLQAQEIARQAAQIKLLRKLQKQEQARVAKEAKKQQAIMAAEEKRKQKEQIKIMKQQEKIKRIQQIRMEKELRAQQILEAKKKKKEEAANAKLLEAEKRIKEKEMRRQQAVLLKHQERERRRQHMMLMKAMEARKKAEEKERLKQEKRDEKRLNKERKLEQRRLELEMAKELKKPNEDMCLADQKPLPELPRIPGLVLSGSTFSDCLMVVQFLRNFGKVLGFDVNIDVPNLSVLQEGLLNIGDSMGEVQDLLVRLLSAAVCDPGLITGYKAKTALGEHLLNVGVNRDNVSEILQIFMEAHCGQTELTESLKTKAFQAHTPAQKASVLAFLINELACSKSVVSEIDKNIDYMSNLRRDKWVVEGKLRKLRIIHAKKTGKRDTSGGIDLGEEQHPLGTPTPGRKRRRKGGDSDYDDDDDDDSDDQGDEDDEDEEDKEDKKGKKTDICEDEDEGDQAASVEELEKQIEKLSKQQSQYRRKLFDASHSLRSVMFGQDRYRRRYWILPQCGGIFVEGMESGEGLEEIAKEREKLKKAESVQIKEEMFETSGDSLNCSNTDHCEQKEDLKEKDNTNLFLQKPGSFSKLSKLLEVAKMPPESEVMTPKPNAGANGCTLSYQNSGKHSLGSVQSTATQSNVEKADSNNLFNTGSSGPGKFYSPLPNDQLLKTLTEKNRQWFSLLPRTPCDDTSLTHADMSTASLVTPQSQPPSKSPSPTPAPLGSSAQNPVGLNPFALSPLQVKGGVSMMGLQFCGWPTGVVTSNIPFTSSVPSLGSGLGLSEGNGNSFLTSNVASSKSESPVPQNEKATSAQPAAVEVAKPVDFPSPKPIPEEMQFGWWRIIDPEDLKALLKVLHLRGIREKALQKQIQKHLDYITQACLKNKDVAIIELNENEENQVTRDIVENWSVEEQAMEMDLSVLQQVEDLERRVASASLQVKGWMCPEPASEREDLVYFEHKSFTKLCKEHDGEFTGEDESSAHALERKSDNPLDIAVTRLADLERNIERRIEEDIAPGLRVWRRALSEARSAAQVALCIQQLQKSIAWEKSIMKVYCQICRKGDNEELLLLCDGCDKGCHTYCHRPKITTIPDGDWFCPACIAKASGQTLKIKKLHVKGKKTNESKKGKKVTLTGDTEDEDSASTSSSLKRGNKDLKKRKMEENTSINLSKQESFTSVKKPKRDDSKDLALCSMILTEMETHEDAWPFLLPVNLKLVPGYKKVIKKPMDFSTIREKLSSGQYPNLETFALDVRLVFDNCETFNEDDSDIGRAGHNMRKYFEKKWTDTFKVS
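Complex of BAZ2B and biotin-H3K14Ac (50 nM apiece) forms over 30 min at RT, then faces library compounds up to 110 uM for another 30 min; AlphaScreen beads added, 20 min dark incubation, luminescence read.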
PLK1 PBD inh: PLK1 (human) polo-box domain binding inhibition. P53350. Plk1 PBD binding of FITC phosphopeptide, fluorescence polarization. actives 2.8% (n = 360,000). AID 720504. Potency, µM, inactives show max response, negative = inhibition, usual class: inhibitors; note: potency is the fitted concentration of half-maximal effect; series mostly up to about 57 µM; % is set by controls: 0 for no effect and ±100 for the full control effect; nearly all actives have a fitted effect of over 65% in size
KAT2A inh: inhibitors of human GCN5L2 histone acetyltransferase. Q92830. GCN5L2 HAT assay, ThioGlo1 CoA-SH fluorescence. Potency, µM (titrated, usually from 58.9 µM), without a hit: at the highest dose activity change, negative = inhibition, usual class: inhibitors. actives 0.21% (n = 390,000); note: potency is the fitted concentration of half-maximal effect; % is set by controls: 0 for no effect and ±100 for the full control effect
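Titration-based screen in which CoA formation is detected via maleimide probe ThioGlo1 (50uM) turning fluorescent on thiol reaction; substrates H3(1-25) 75uM and acetyl-CoA 70uM, GCN5L2 20nM, 20 min incubation at room temperature.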
* = called active by the depositor; ? = inconclusive; / = no result shown; [ ] = another dose, or the depositor's remark. Unless noted, calls come from the whole dose curve; as a rule, active = well fitted curve in the direction sought with a large enough effect; inconclusive = small, poorly fitted or top-dose-only effect, or another doubt; inactive = no such curve, though single readings can be large; an effect the other way counts as inactive or inconclusive.

SMILES | HP1b chromo inh | PI5P4Ka inh | JMJD2A Tudor | BAZ2B block | PLK1 PBD inh | KAT2A inh
Clc1ccc2nc(-c3ccccn3)c(Nc3ccc4c(c3)OCO4)n2c1 | ? | 2.3 | 2.24µM* | 2.82µM* | -9.0% | -5.0%
CC(C(=O)N1c2ccccc2CC1C)N1CCN(S(=O)(=O)c2ccccc2F)CC1 (stereo unspecified) | ? | 2.7 | 3.55µM* | 28.2µM* | -0.8% | -0.8%
Cc1ccc(-n2ncc3c2CC(C)(C)CC3NC(=O)c2ccncc2)cc1 (stereo unspecified) | 12.7% | 3.4 | -12.5% | 5.3% | -6.5% | 2.3%
CCN(CC)c1ccc(C(=C2C=CC(=[N+](CC)Cc3cccc(S(=O)(=O)[O-])c3)C=C2)c2ccc(N(CC)Cc3cccc(S(=O)(=O)O)c3)cc2)cc1 | / | / | / | / | / | 10µM*
CC/C(=N\NC(=S)Nc1ccc(OC)cc1)c1ccc(OC(F)F)cc1 | ? | 4.5 | ? | ? | -7.5% | -11.1%
CC(C)C(c1nnnn1C(C)(C)C)N1CCOCC1 (stereo unspecified) | 16.3% | -0.2 | 39.8µM* | 1.9% | -8.5% | -14.0%
CC(C)(C)SCCNC(=O)CSCc1ccc([N+](=O)[O-])cc1 | 11.8% | -5.3 | -15.5% | 0.5% | -3.0% | 1.78µM*
Cc1cccc(N2CCN(C(=O)Cn3c(C)c4cnn(-c5ccccc5)c(=O)c4c3C)CC2)c1C | 13.1% | / | -32.9% | ? | / | -4.0%
S=c1[nH]nc(-c2ccco2)n1/N=C/C=C/c1ccccc1 | -17.2% | -1.0 | 20µM* | -31.6% | -15.6% | -8.2%
COc1ccc(CCNC(=S)NCCc2c[nH]c3ccccc23)cc1 | -14.2% | 0.0 | ? | 35.5µM* | -9.0% | -6.5%
COc1ccc(C2CC(c3ccc4ccccc4c3)=NN2C(=O)COC(=O)C2CCC(=O)N2)cc1 (stereo unspecified) | -1.4% | -0.2 | ? | 35.5µM* | 0.6% | -7.2%
COC(=O)c1ccc2nc(NC(=O)CN3C(=O)CCC3=O)sc2c1 | -6.2% | ? | -21.2%[11.4 µM] | 56.2µM* | 11.9µM* | -1.5%
CCCOc1ccc(-c2c(=O)n(O)c3ccccc3[n+]2[O-])cc1 | -18.0% | -0.2 | 56.2µM* | ? | -20.9% | -9.0%
CCc1ccc(C(=O)c2cn(CC(=O)Nc3cc(OC)cc(OC)c3)c3ccc(CC)cc3c2=O)cc1 | 25.8% | / | -9.9% | 6.5% | / | -24.3%
Oc1c(Br)cc(CNC2CCCCC2)cc1Br | ? | ? | -34.5% | / | -28.5% | /
Oc1c(Cl)cc(CN2CCOCC2)c2cccnc12 | -25.5% | -6.0 | 11.2µM* | 7.94µM* | ? | -2.7%
CCc1ccc(CNc2ccc3c(c2)ncn3C(C)(C)C)cc1 | ? | 3.0 | 63.1µM* | 44.7µM* | -6.7% | -0.9%
CCOC(=O)C1=NNC(C(=O)OCC)C1C(=O)OCC (stereo unspecified) | 9.2%[57 µM] | -0.4 | 1.4% | / | -3.2% | /
Cc1ccc(C(=O)CC2(O)C(=O)N(Cc3ccccc3)c3ccccc32)c(C)c1 (stereo unspecified) | ? | / | 39.8µM* | 10µM* | / | -15.5%
O=C(Nc1ccc2c(c1)OCO2)C1CC(c2cccc(Br)c2)=NO1 (stereo unspecified) | 34.3% | 1.4 | -3.8% | -29.4% | -5.5% | -3.4%
CC(=O)c1cc(-c2ccc(F)cc2)n(CCC(=O)Nc2nc3c(C)cccc3s2)c1C | 25.8% | / | -5.4% | 0.4% | / | -1.3%
CCN(CC(=O)Nc1ccc2c(c1)OCCO2)CC(=O)Nc1ccc(C)c(S(=O)(=O)N(C)C)c1 | 1.2% | -8.8 | -31.5% | / | -0.4% | -3.6%
N#CC(c1cccc(Cl)c1)c1ccc2c(C(F)(F)F)cc(C(F)(F)F)nc2n1 (stereo unspecified) | 10µM* | -13.0 | 28.2µM* | 10µM* | -16.0% | /
CC1CC(C)CN(C(=O)CN2C(=O)NC3(CCCCCCC3)C2=O)C1 (stereo unspecified) | 7.2% | 3.6 | 2.0% | 8.9% | -4.0% | -4.7%
CSc1nnc(Cn2c(=O)sc3ccccc32)n1CCc1ccccc1 | 4.2% | 5.6 | ? | -3.1% | 21.2µM* | 0.8%
SMILES | HP1b chromo inh | PI5P4Ka inh | JMJD2A Tudor | BAZ2B block | PLK1 PBD inh | KAT2A inh
Cc1cc(OC(C)C(=O)NCc2cccnc2)c2c(C)cc(=O)oc2c1 (stereo unspecified) | 13.5% | 3.7 | ? | 0.6% | 26.7µM* | -8.8%
O=C(NNc1cc(Cl)ccc1Cl)C1CCC1 | -4.7% | -12.0 | 70.8µM* | 0.1% | 26.7µM* | -24.6%
O=[S+]([O-])(c1ccc(-c2ccccc2)cc1)N1CCN([S+](=O)([O-])c2ccc3c(c2)OCCO3)CC1 | / | / | -14.4% | / | / | /
CCc1c(C)[nH]n(-c2ccc(Oc3ccccc3)c(S(=O)(=O)O)c2)c1=O | 4.1% | -18.0 | 56.2µM* | / | 13.4µM* | -11.0%
CC(NCc1ccc(N(C)C)cc1)C1CC2CCC1C2 (stereo unspecified) | -20.8% | -6.8 | 89.1µM* | ? | -10.3% | 0.5%
CCn1cnc2cc(NCc3ccc(OC)cc3)ccc21 | 2.1% | / | -35.1% | ? | 1.1% | -9.9%
Cc1cc(C)c(NC(=O)COC(=O)Cc2cccs2)c(C)c1 | 34.1% | -1.8 | -7.9% | 2.6% | 1.1% | -11.8%
N#CSCC(=O)c1cccc2ccccc12 | 26.5% | -3.4 | -9.9% | 5.4% | 10.6µM* | -0.4%
O=c1cc(CSc2nnc3ccccn23)c2c(ccc3ccccc32)o1 | 24.2% | -8.9 | -4.1% | -0.6% | 42.3µM* | -3.3%
Nc1cccc(-c2nnc3n2CCCCC3)c1 | -12.4% | -11.6 | ? | -4.2% | 16.8µM* | -14.4%
CCOc1cc(/C=C2\C(=N)N3N=CSC3=NC2=O)ccc1OS(=O)(=O)c1ccccc1 | 8.5% | ? | -23.1% | 0.2% | 23.8µM* | -26.6%
CCOC(=O)C1=C(C)N=c2s/c(=C/c3ccc(OCC(=O)O)cc3)c(=O)n2C1c1cc(OC)c(OC)c(OC)c1 (stereo unspecified) | 9.7% | -22.0 | -26.5% | -37.2% | -9.3% | -24.2%
CN(CC(=O)Nc1ccc(F)c(F)c1F)C(=O)C1COc2ccccc2O1 (stereo unspecified) | 0.5% | -11.6 | -13.2% | / | -9.3% | -0.5%
COc1cccc(OC)c1C(=O)Nc1ccccc1N1CCCCC1 | -12.1% | 2.4 | ? | -28.6% | -9.4% | -5.4%
Nc1nc(C(F)(F)F)cc(=O)n1N | 18.4% | 2.5 | 0.0% | 5.5% | -0.8% | -6.3%
O=C(CCl)N1CCN(S(=O)(=O)c2ccc3ccccc3c2)CC1 | 40.5% | -1.0 | -27.1% | -17.6% | -16.3% | -2.2%
CCOC(=O)CC(C)(C)/C(C)=N/Nc1ccc([N+](=O)[O-])cc1[N+](=O)[O-] | 14.1µM* | 6.3 | ? | 7.08µM* | -8.5% | -10.1%
COc1ccc(S(=O)(=O)N2CCN(C3CC4CCC3C4)CC2)cc1 (stereo unspecified) | 2.3% | 2.9 | 3.16µM* | -30.3% | ? | -1.3%
O=C(CN1C(=O)C2CCCCC2C1=O)Nc1nc(-c2ccccn2)cs1 (stereo unspecified) | ? | -25.4 | 79.4µM* | 35.5µM* | 23.8µM* | -10.3%
O=C1C(=O)N(CCCn2ccnc2)C(c2cccc(Br)c2)/C1=C(\O)c1ccc2c(c1)OCCO2 (stereo unspecified) | 13.3% | 0.1 | ? | -5.1% | 29.9µM* | -6.4%
Cc1cccc(S(=O)(=O)N(C)C[C@H]2OCc3cn(nn3)CCCC(=O)N([C@@H](C)CO)C[C@@H]2C)c1 | / | -6.2 | / | / | -10.6% | /
